Inconclusive results are not listed. The source made the active and inactive calls. The calls were made as follows: active = hit-call score of the fitted dose curve at least 0.9, where 1 is the maximum; inconclusive = response in the unintended direction; inactive = score below 0.9.

Nucleoli Translocation, AR (gene 367), sequence (P10275 whole entry, looked up, the tested form may be a part): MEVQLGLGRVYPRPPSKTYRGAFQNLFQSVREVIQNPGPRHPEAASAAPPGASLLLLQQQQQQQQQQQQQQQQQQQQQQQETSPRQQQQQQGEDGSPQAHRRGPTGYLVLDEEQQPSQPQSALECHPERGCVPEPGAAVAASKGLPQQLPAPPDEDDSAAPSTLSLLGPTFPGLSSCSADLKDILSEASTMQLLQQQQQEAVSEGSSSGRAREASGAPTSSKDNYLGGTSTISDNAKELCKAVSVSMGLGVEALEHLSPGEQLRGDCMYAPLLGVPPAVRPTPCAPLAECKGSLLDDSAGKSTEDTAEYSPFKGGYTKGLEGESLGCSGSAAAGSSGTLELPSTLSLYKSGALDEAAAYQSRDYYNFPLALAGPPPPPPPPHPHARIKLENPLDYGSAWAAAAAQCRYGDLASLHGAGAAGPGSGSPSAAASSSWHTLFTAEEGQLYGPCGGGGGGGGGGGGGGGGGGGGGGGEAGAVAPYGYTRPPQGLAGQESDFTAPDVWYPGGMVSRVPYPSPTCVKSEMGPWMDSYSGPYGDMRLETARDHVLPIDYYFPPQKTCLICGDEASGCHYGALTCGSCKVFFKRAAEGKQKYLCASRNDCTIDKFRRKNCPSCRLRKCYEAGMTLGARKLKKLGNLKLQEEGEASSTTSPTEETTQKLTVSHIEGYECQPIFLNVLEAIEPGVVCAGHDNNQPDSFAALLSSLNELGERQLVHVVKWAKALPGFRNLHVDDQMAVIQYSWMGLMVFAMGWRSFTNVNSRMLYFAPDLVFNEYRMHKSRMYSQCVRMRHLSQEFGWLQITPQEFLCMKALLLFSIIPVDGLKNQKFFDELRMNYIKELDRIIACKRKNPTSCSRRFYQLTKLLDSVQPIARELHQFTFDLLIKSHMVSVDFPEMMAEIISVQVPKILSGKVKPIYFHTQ

In the experiment the target is Nucleoli Translocation, AR (gene 367) (UniProt P10275). The experiment can be described thus: UPITT_HCI_U2OS_AR_TIF2_Nucleoli_Antagonist: University of Pittsburgh U2OS Androgen Receptor-Transcriptional Intermediary Factor 2 (AR-TIF2) Antagonism High Content Imaging Assay for Nucleoli Translocation (AID 2283997). From the text:
UPITT_AR_TIF2_PPIB is a cell-based, high-content imaging assay that uses U2OS, a human osteosarcoma cell line, expressing a human androgen receptor fused to red fluorescent protein and the coactivator TIF2 fused to green fluorescent protein. UPITT_HCI_U2OS_AR_TIF2_Nucleoli_Antagonist is one of four assay components measured from the UPITT_AR_TIF2_PPIB assay. It is designed to make measurements of red fluorescence localized in the nucleolar region of the cell nucleus as detected with high-content fluorescent imaging.Data from the assay component UPITT_HCI_U2OS_AR_TIF2_Nucleoli_Antagonist was analyzed into 1 assay endpoint. This assay endpoint, UPITT_HCI_U2OS_AR_TIF2_Nucleoli_Antagonist, was analyzed in the positive analysis fitting direction relative to DHT as the baseline of activity. Using a type of binding reporter, measures of receptor for loss-of-signal activity can be used to understand the binding at the pathway-level as it relates to the gene AR.
Daughter plates containing 2 uL of 10 mM compounds in DMSO were prepared and replicated from the 384-well Library of Pharmacologically Active Compounds (LOPAC) master plates using the Bravo outfitted with a 384-well transfer head. Aluminum adhesive plate seals were applied with an Abgene Seal-IT 100 (Rochester, NY) plate sealer, and the plates were stored at -20 C in a Matrical MatriMinistore (Spokane, WA) automated compound storage and retrieval system. For screening, LOPAC daughter plates were withdrawn from -20C storage, thawed to ambient temperature, centrifuged 1-2 min at 50 g, and the plate seals were removed before the transfer of 98 uL of serum-free tissue culture medium (SFM) into wells using the BioTek Microflo liquid handler (BioTek, Winooski, VT) to generate a 200 uM intermediate stock concentration of library compounds (2.0% DMSO). The diluted compounds were mixed by repeated aspiration and dispensation using a 384-well P30 dispensing head on the Evolution P3 (EP3) liquid handling platform (PerkinElmer, Waltham, MA) and then 5 uL of diluted compounds was transferred to the wells of assay plates. In the LOPAC screen, compounds were individually tested at a final concentration of 20 uM (0.2% DMSO). After the diluted compounds had been transferred from the daughter plates to the primary HCS assay plates, aluminum adhesive plate seals were applied and the diluted daughter plates were stored frozen at -20C. To confirm active compounds identified in the primary screen, we withdrew the LOPAC daughter plates containing the 200 uM intermediate concentration of library compounds (2.0% DMSO) from -20C storage, thawed them to ambient temperature, centrifuged them for 1-2 min at 50 g, and removed the plate seals. A work list was generated to direct the Multiprobe Janus liquid handling platform (PerkinElmer) to cherry pick 75 uL from the wells of the diluted daughter plates that were flagged active in the primary screen and to reformat these into a 384-well plate hit confirmation daughter plate. Five microliters of primary HCS active compounds was then transferred into triplicate wells of assay plates using a 384-well P30 dispensing head on the Evolution P3 (EP3) liquid handling platform (PerkinElmer). […] Daughter plates containing 2 uL of the serially diluted compounds in DMSO were prepared and replicated from the 384-well serial dilution master plates using the Bravo outfitted with a 384-well transfer head. Aluminum adhesive plate seals were applied and plates were stored at -20C. […] The ImageXpress Ultra (IXU) platform (Molecular Devices LLC, Sunnyvale, CA) and The ImageXpress Micro (IXM) platform were used for imaging.
Regarding `CN(C)C(=O)Nc1ccc(Cl)c(Cl)c1`, the call was inactive.

For `CCOC(=O)C(C)Oc1ccc(Oc2nc3ccc(Cl)cc3o2)cc1` (stereo not drawn), the result was inactive.

Regarding `Cc1nn(C)c(Oc2ccccc2)c1C=NOCc1ccc(C(=O)OC(C)(C)C)cc1`, the call was inactive.

On to `O=C(O)C1(C(=O)Nc2ccc(Cl)cc2Cl)CC1`, for which the result was inactive.

On to `CSC(=O)c1cccc2nnsc12`, for which the AC50 (as a rule, the concentration giving half of the maximal activity seen) is 50 µM (active).

In the case of `CC(C)(c1ccc(O)cc1)c1ccc(O)cc1`, the AC50 was 12.9 µM (active).

With `C[C@]12CC[C@@H]3c4ccc(O)cc4C[C@@H](CCCCCCCCCS(=O)CCCC(F)(F)C(F)(F)F)[C@H]3[C@@H]1CC[C@@H]2O` (stereo partly drawn), the call was inactive.

Turning to `COC(=O)CSc1cc(N=c2sc(=O)n3n2CCCC3)c(F)cc1Cl`, the result was inactive.

As to `O=C(c1ccc(O)cc1O)c1ccc(O)cc1O`, the AC50 was 10.1 µM (active).

In the case of `c1ccc2[nH]c(-c3cscn3)nc2c1`, the call was inactive.

For the molecule `CCCN(CCC)C(=O)SCC`, the molecule was called inactive.

For the molecule `CCCOC(=O)c1ccc(C(=O)OCCC)nc1`, the call was inactive.

With `CCSC(=O)N(CC(C)C)CC(C)C`, the outcome was inactive.

In the case of `O=C(c1ccccc1)C1CCCCC1`, the outcome was inactive.

Take `N#CSCSc1nc2ccccc2s1`: the AC50 was 9.92 µM (active).

Consider `CCCCOCCOCCOCc1cc2c(cc1CCC)OCO2`, for which the molecule was called inactive.

For the molecule `CC(=O)S[C@@H]1CC2=CC(=O)CC[C@]2(C)[C@H]2CC[C@@]3(C)[C@@H](CC[C@@]34CCC(=O)O4)[C@H]12`, the molecule was called inactive.

`CC1(C)C(C=C(Cl)Cl)C1C(=O)OCc1cccc(Oc2ccccc2)c1` (stereo not drawn): the result was inactive.

The values above are taken from PubChem BioAssay (EPA / NIEHS).
